This note sets out measurements from ChEMBL document CHEMBL1201862, “PubChem BioAssay data set” (2004).

About 3,500 (6%) of roughly 58,000 sequences were called active. Cut-off read from the data, not from the text of the source: active = GI50 up to about 1.1 µM and inactive = higher. Only a sample is shown. Results with a measured potency or affinity are listed apart.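 Grown in 96-well plates, cells were treated for 48 hours with each compound at five concentrations. Insufficient inhibition: endpoint recorded as highest concentration tested. The concentration for 50% growth inhibition is given as GI50.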

For the experiment, the system named is SN12C. Kind of experiment: NCI tumour cell line growth inhibition, 48 h.
“[Bis(aminomethyl)pentamethylenesilane]dichloropaltinum(II), CHEMBL2146202” returned a GI50 of 1.87 µM.

As to “[Bis(aminomethyl)pentamethylenesilane]tetrachloropaltinum(IV), CHEMBL2146204”, the GI50 is 2 µM. Substance “[Bis(aminomethyl)tetramethylenesilane]tetrachloropaltinum(IV), CHEMBL2146189” returned a GI50 of 2.64 µM. In the case of “cis-Bis[[(trimethylsilyl)methyl]amino]tetrachloroplatinum(IV), CHEMBL2146191”, the GI50 was determined as 13.1 µM. The figure for “[Bis(aminomethyl)dimethylsilane]tetrachloroplatinum(IV), CHEMBL2146190” is 8.45 µM. Turning to “mu-(1,7-nanodiamine-N,N')bis-(cis-aminedichloroplatimum (II)), CHEMBL2146215”, the GI50 was determined as 0.387 µM. For the substance “[Bis(aminomethyl)tetramethylenesilane]dichloropaltinum(II), CHEMBL2146205”, the GI50 was 23.9 µM.

On to “[Bis(aminomethyl)dimethylsilane]dichloroplatinum (II), CHEMBL2146201”, for which the GI50 was 32.4 µM. Take “[Bis(aminomethyl)diethylsilane]tetrachloroplatinum(IV), CHEMBL2146203”: the GI50 came out at 2.34 µM. “[Bis(aminomethyl)ethylmethylsilane]tetrachloroplatinum(IV), CHEMBL2146192” returned a GI50 of 4.25 µM.

The substance CISPLATIN, CHEMBL11359 registered a GI50 of 4.83 µM.
